CYP2C19 act: human CYP2C19 activators, primary screen, biochemical, luminescence; 96,000 tested, under 10 active; recombinant CYP2C19, luciferin-H EGE luminescence; hits give high values; 0 = fully inhibited enzyme, 1 = untreated enzyme; activation factor at 5 µM; Cytochrome P450 2C19 (Homo sapiens), P33261;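 active = activation factor of at least 2 at 5 µM in the primary screen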
Target sequence (P33261 whole entry, looked up): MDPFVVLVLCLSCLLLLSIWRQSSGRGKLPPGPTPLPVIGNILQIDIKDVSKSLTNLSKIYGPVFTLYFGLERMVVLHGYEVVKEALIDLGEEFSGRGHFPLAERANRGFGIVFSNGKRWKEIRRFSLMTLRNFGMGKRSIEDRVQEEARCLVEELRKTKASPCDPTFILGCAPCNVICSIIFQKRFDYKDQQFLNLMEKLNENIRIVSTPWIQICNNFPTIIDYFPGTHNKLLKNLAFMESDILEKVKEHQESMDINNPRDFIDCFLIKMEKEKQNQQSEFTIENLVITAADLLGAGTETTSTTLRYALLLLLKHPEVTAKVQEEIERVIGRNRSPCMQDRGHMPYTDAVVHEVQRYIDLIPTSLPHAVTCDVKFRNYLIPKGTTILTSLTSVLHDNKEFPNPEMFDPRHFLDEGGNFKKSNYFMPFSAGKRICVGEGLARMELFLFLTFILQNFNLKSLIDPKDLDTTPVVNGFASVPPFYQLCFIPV
CYP2C9 inhib: blockers of cytochrome P450 2C9 activity – biochemical, luminescence, ADME assay, primary screen; CYP2C9 Supersomes, luciferin-H conversion; inhibition, % at 5 µM; hit rate 20% among 96,000; P11712;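 active = blocking of liver enzyme CYP2C9 beyond about 50% at 5 µM, limit read from the data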
PLAP activator: PLAP enzyme activators, biochemical, luminescence, HTS | hit rate 1.2% among 96,000 | AID 696, 2007 | Alkaline phosphatase, placental type (Homo sapiens), P05187 | purified PLAP enzyme, luminescent substrate read-out; hits give high values | activation fold at 20 µM; in the data active = activation fold above about 2
CYP2C19 inh: blockers of cytochrome P450 2C19 activity – biochemical, luminescence, ADME assay, primary screen; P33261; inhibition, % at 5 µM; CYP2C19 Supersomes, luciferin-H EGE luminescence, 30 min; hit rate 21% among 96,000;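 active = CYP2C19 inhibition above a set limit at 5 µM in the primary screen, cut at about 50% in these data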
CYP2C9 act: human CYP2C9 activators, primary screen, biochemical, luminescence; Cytochrome P450 2C9 (Homo sapiens), P11712; recombinant CYP2C9, luciferin-H conversion; hits give high values; factor 1 = untreated enzyme, 0 = blocked; hit rate 1.4% among 96,000; activation factor at 5 µM;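 active = activation factor of 2 or more for CYP2C9 at a 5 µM dose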
Hits are given with their value; n = inactive. Compounds with a hit are over-represented: about 31% of the library has one in this group of screens.

SMILES | CYP2C19 act | CYP2C9 inhib | PLAP activator | CYP2C19 inh | CYP2C9 act
COC(=O)Cn1cnc2c(nnn2-c2ccc(C)cc2)c1=O | n | n | n | n | n
CC1(C)Cc2ccccc2C(NNC(=O)c2ccncc2)=N1 | n | n | n | n | n
COc1cc(C(=O)OCC(=O)Nc2c(F)c(F)c(F)c(F)c2F)cc(OC)c1OC | n | n | n | 78 | n
CCC1=NN(C(=O)C(=O)Nc2ccc(OC)cc2)C(O)(C(F)(F)F)C1 (stereo not given) | n | n | n | n | n
COc1ccc2c(c1)CCc1c(C(=O)N3CCCCCC3)noc1-2 | n | n | n | n | n
COc1ccc(-c2csc(NCc3ccco3)n2)cc1C | n | 62.3 | n | 80.8 | n
CCOC(=O)CCS(=O)(=O)c1nc(-c2ccccc2)cc(C(F)(F)F)n1 | n | n | n | n | n
CC(C)CCNC(=O)c1cccc(S(=O)(=O)N2CCc3ccccc32)c1 | n | n | n | n | n
Cc1onc(-c2ccccc2Cl)c1C(=O)Nc1ccc(-c2cn3cccnc3n2)cc1 | n | n | n | n | n
Cc1ccc2nc(NC(=O)C3CCCN(S(=O)(=O)c4cccnc4)C3)sc2c1 (stereo not given) | n | n | n | n | n
CCn1c2ccccc2c2cc(C3N=C(N)Nc4nc5ccccc5n43)ccc21 (stereo not given) | n | n | n | n | n
CCOC(=O)C1=C(CC)Nc2ccccc2N=C1NC(=O)Nc1ccc(Cl)c(Cl)c1 | n | 94 | n | 58 | n
O=C(Nc1ccc(Cc2ccncc2)cc1)c1ccc(Br)o1 | n | 96.8 | n | 86.7 | n
CCOc1cc(C2C(C(=O)c3ccccc3)=C(C(=O)OC)Nc3nnnn32)ccc1O (stereo not given) | n | n | n | n | n
COc1ccc(C(=O)C(OC(=O)CNC(=O)c2ccco2)c2ccccc2)cc1 (stereo not given) | n | n | n | n | n
COc1ccc(S(=O)(=O)N(Cc2cccs2)C2CCCC2)cc1 | n | n | n | n | n
Cc1cc(NC(=O)c2cccc(F)c2)ncc1NC(=O)c1ccco1 | n | 63.4 | n | 96.2 | n
O=C(COc1ccc(Cl)cc1)NCc1nnc(SCC(=O)NCc2ccc3c(c2)OCO3)o1 | n | 70 | n | n | n
CC1=CCC(COC(=O)Nc2ccccc2)CC1 (stereo not given) | n | n | n | n | n
Cc1ccc(C2CC(c3ccccc3Cl)n3nc(N)nc3N2)cc1 (stereo not given) | n | n | n | n | n
Cc1ccc(-c2csc3n[nH]c(=S)n23)cc1 | n | n | n | n | n
COc1ccc(NC(=O)CN(c2cc(C)cc(C)c2)S(=O)(=O)c2c(C)noc2C)cc1OC | n | 50 | n | n | n
COc1ccc(Cc2nc(-c3ccccc3)no2)cc1 | n | n | n | n | n
O=C(NCC1CCCO1)C(c1cccnc1)N(C(=O)Cc1cccs1)c1cccnc1 (stereo not given) | n | n | n | n | n
Cc1ccc(S(=O)(=O)NCC(=O)OC(C(=O)c2ccccc2)c2ccccc2)cc1 (stereo not given) | n | 56.6 | n | n | n
SMILES | CYP2C19 act | CYP2C9 inhib | PLAP activator | CYP2C19 inh | CYP2C9 act
COC(=O)c1ccc2c(=O)[nH]c(CN3c4ccccc4CC3C)nc2c1 (stereo not given) | n | 82 | n | n | n
Cc1ccc(C(=O)NC(=S)Nc2ccc3c(c2)OCCO3)c(C)c1 | n | n | n | n | n
CN1c2ccsc2C(O)=C(C(=O)Nc2ccccc2)S1(=O)=O | n | 73 | n | n | n
O=C1C2C3c4ccccc4C(c4ccccc43)[C@@H]2c2nc3ccccc3n21 (stereo not given in full) | n | n | n | n | n
O=C(NCc1ccccc1)c1ccc(CN(c2ccccn2)S(=O)(=O)c2ccccc2)cc1 | n | n | n | n | n
O=C(CCC1CCCCC1)Nc1ccc(S(=O)(=O)Nc2nccs2)cc1 | n | 62.6 | n | n | n
COc1ccc(N(CC(=O)NCCC2=CCCCC2)S(C)(=O)=O)cc1OC | n | n | n | n | n
c1ccc(-n2nnnc2SCc2cn3ccccc3n2)cc1 | n | n | n | n | n
Cc1ccccc1NC(=O)CSc1nnc(Cc2cccn2C)n1-c1ccc(F)cc1 | n | n | n | n | n
Cn1cccc1Cc1nnc(SCC(=O)Nc2ccc3c(c2)OCCO3)n1-c1ccc(F)cc1 | n | n | n | n | n
COc1ccccc1C(=O)NC(CCSC)C(=O)OCC(=O)NC(=O)NCc1ccco1 (stereo not given) | n | 96.9 | n | n | n
CCn1c(SCC(=O)Nc2ccccc2N2CCCCC2)nc2c1c(=O)n(C)c(=O)n2C | n | 79 | n | n | n
COc1ccc2c(C(=O)CN3CC(C)OC(C)C3)c[nH]c2c1 (stereo not given) | n | n | n | 53 | n
CCC(Sc1nc2ccccc2c(=O)n1CCN1CCOCC1)C(=O)NCc1cccnc1 (stereo not given) | n | 77.9 | n | n | n
CCCCn1c(SCc2cc(=O)[nH]c3ccccc23)nc2c1c(=O)n(C)c(=O)n2C | n | n | n | n | n
CCn1c(=O)cc(OCC(=O)Nc2cccc(C)n2)c2ccccc21 | n | n | n | n | n
O=C(CSc1ncccn1)Nn1cnnc1 | n | n | n | n | n
Cc1cccc(C(=O)N2CCN(Cc3ccc4c(c3)OCO4)CC2)c1 | n | n | n | 92 | n
O=C(NCCCN1CCOCC1)c1ccc(Cl)c(S(=O)(=O)N2CCCCCC2)c1 | n | n | n | n | n
O=S(=O)(c1ccccc1)c1ccc(NCc2ccco2)cc1 | n | n | n | 67.0 | n
CC(=O)Nc1ccc(S(=O)(=O)NNC(=O)c2cc3c4ccccc4n(C)c3s2)cc1 | n | n | n | n | n
CCOC(=O)/C(C#N)=C1/C=CNC(=O)N1 | n | n | n | n | n
Cc1onc(-c2ccccc2)c1C(=O)N1CCCSC1=Nc1ccccc1 | n | 61 | n | 98 | n
CCOc1ccc(C(=O)NCCn2cc(SCC(=O)Nc3cc(C)on3)c3ccccc32)cc1 | n | 57 | n | n | n
C/C(N)=C(\C#N)C(=O)NCc1ccccn1 | n | n | n | n | n
SMILES | CYP2C19 act | CYP2C9 inhib | PLAP activator | CYP2C19 inh | CYP2C9 act
CN1CCN(Cc2ccc(OCc3ccccc3)cc2)CC1 | n | n | n | n | n
COc1ccc(C(=O)NC(Nc2ccccc2)C(Cl)(Cl)Cl)cc1 (stereo not given) | n | 85 | n | n | n
O=C(c1ccc(NS(=O)(=O)c2ccccc2)cc1)N1CCN(Cc2ccc3c(c2)OCO3)CC1 | n | 94 | n | n | n
COc1ccc(C2(O)CCN(CCCCOc3ccccc3)CC2)cc1 | n | n | 2.1 | n | n
Cc1cccc(C)c1OCC(=O)N=Nc1c(O)[nH]c2ccc(Br)cc12 | n | 87.7 | n | n | n
Cc1cc(C)n(C(=O)C2CCCN2S(=O)(=O)c2ccc(Cl)cc2)n1 (stereo not given) | n | n | n | n | n
Cn1c(C(=O)OCC(=O)NCCc2ccccc2)cc2sccc21 | n | 69 | n | n | n
Cc1cccc(C)c1-n1nnnc1S(=O)(=O)Cc1ccccc1Cl | n | 83.3 | n | n | n
CCNC(=O)NC(=O)C(C)Sc1ccc2c(c1)OCCO2 (stereo not given) | n | n | n | 52.8 | n

Screens (PubChem BioAssay)
